The text below walks through data of PubChem BioAssay (NCI).

Each structure is given as a SMILES string. The panel holds about 83,000 compounds, 20% with a hit somewhere; the sample as a whole holds those more often.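 Note: values are percent growth. 100 is the growth of untreated cells, values between 100 and 0 indicate rising inhibition; between -100 and 0 indicates cell death.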 Unmarked numbers belong to inactive results. Calls of active or inactive are those of the source. The calls were made as follows: active = growth percent below 10; inactive = the rest.

Among the test systems are RPMI-8226 leukemia; OVCAR-8 ovarian; OVCAR-5 ovarian; OVCAR-4 ovarian; SK-OV-3 ovarian; IGROV1 ovarian; OVCAR-3 ovarian; HS 578T breast; NCI/ADR-RES ovarian; T-47D breast; BT-549 breast; MDA-MB-435 melanoma; SW-620 colon; MCF7 breast; HCT-116 colon; HCC-2998 colon; KM12 colon.
Common to all, as to test: NCI-60 one-dose screen, 48 h (100 = growth as untreated, 0 = no growth, -100 = all killed)
Conditions in all cases: 10 µM unless noted

For the molecule `CCCNc1nc(SC)nc(-c2cccc(N)c2)c1C#N`, the growth with RPMI-8226 leukemia was 103%; in the experiment on OVCAR-8 ovarian it was 99.1%; in the experiment on OVCAR-5 ovarian, 101%; with OVCAR-4 ovarian, 92.4%; with SK-OV-3 ovarian, 93.7%; in the experiment with IGROV1 ovarian it was 92.2%. For the same molecule, the growth in the experiment on OVCAR-3 ovarian was 110%; with HS 578T breast it was 93.1%; with NCI/ADR-RES ovarian, 101%; with T-47D breast it was 86.2%; in the experiment with BT-549 breast it was 97.7%; with MDA-MB-435 melanoma, 103%. The growth in the experiment on SW-620 colon was 98.7%; in the experiment with MCF7 breast, 89.1%; in the experiment on HCT-116 colon, 96.3%; in the experiment with HCC-2998 colon, 108%; in the experiment on KM12 colon, 101%.
`CSc1nc(NCCCNc2ccnc3cc(Cl)ccc23)cc(-c2ccccc2)n1`: the growth with RPMI-8226 leukemia was 7.4% (active); in the experiment on OVCAR-8 ovarian, 81.7%; in the experiment on OVCAR-5 ovarian, 95%; in the experiment on OVCAR-4 ovarian, 66.6%; in the experiment on SK-OV-3 ovarian it was 82.3%; with IGROV1 ovarian it was 67%. In addition, the growth is 72.3% with OVCAR-3 ovarian; 65% with HS 578T breast; 67.5% in the experiment on NCI/ADR-RES ovarian; 66.3% in the experiment on T-47D breast; 86.9% with BT-549 breast; 55.4% in the experiment with MDA-MB-435 melanoma. Further, the growth in the experiment on SW-620 colon is 72%; with MCF7 breast, 6.05% (active); with HCT-116 colon it was 43.1%; in the experiment on HCC-2998 colon it was -59.6% (active); in the experiment on KM12 colon, 68.3%.
As to `CC/C(=C(\c1ccc(O)cc1)c1ccc(OCCN(C)CCN(C)C(=O)CCCCC(=O)c2c(C)[nH]c(/C=C3\N=C(c4ccc[nH]4)C=C3OC)c2C)cc1)c1ccccc1`, the growth was 63.1% with RPMI-8226 leukemia; 85.4% in the experiment with OVCAR-8 ovarian; 108% with OVCAR-5 ovarian; 77.7% with OVCAR-4 ovarian; 123% in the experiment on SK-OV-3 ovarian; 89.5% in the experiment on IGROV1 ovarian. For the same molecule, the growth is 89.4% with OVCAR-3 ovarian; 97.8% with HS 578T breast; 97.4% with NCI/ADR-RES ovarian; 62.4% in the experiment on T-47D breast; 91.5% in the experiment with BT-549 breast; 88% in the experiment on MDA-MB-435 melanoma. Further, the growth with SW-620 colon was 88%; with MCF7 breast, 41.3%; in the experiment with HCT-116 colon, 56.3%; in the experiment on HCC-2998 colon, 97%; in the experiment on KM12 colon, 68.6%.
Turning to `C=C1CCC2C3(C)COC(c4ccc(SC)cc4)OC3CCC2(C)C1C/C=C1/C(=O)OCC1O` (centres undefined), the growth with RPMI-8226 leukemia is 11.6%; in the experiment on OVCAR-8 ovarian, 34.9%; in the experiment on OVCAR-5 ovarian, 79.1%; in the experiment on OVCAR-4 ovarian it was 59.1%; in the experiment on SK-OV-3 ovarian it was 96.3%; in the experiment with IGROV1 ovarian, 99.2%. Also, the growth with OVCAR-3 ovarian was 71.4%; with HS 578T breast, 102%; in the experiment on NCI/ADR-RES ovarian, 49.8%; with T-47D breast, 23.6%; with BT-549 breast, 64.6%; with MDA-MB-435 melanoma, 61.3%. Also, the growth was 10.6% in the experiment on SW-620 colon; 27.7% in the experiment on MCF7 breast; 11.2% in the experiment with HCT-116 colon; 90.5% in the experiment with HCC-2998 colon; 44.3% with KM12 colon.
As to `CN1CCN(Cc2ccc(NC(=O)c3[nH]ncc3Nc3ncnc4sccc34)cc2)CC1`, the growth in the experiment on RPMI-8226 leukemia was -4.38% (active); with OVCAR-8 ovarian it was 12%; in the experiment on OVCAR-5 ovarian, 21.2%; in the experiment on OVCAR-4 ovarian, 10.2%; in the experiment on SK-OV-3 ovarian, 31.4%; in the experiment on IGROV1 ovarian, 23.6%. Further, the growth was 3.42% (active) in the experiment with OVCAR-3 ovarian; -2.25% (active) in the experiment on HS 578T breast; 16.4% with NCI/ADR-RES ovarian; 27.7% with T-47D breast; -5.78% (active) with BT-549 breast; 25.8% with MDA-MB-435 melanoma. The growth with SW-620 colon was 6.8% (active); in the experiment on MCF7 breast, 9.47% (active); with HCT-116 colon it was 6.91% (active); with HCC-2998 colon, -1.02% (active); with KM12 colon, 5.21% (active).
In the case of `Nc1cc(-c2nc3sccn3c2-c2ccnc(NCCCNS(=O)(=O)c3ccc(F)cc3)n2)ccc1F`, the growth is 23% in the experiment with RPMI-8226 leukemia; 46.5% in the experiment with OVCAR-8 ovarian; 61% in the experiment on OVCAR-5 ovarian; 55.2% in the experiment on OVCAR-4 ovarian; 73.6% in the experiment with SK-OV-3 ovarian; 39.9% with IGROV1 ovarian. The growth with OVCAR-3 ovarian is 79.4%; in the experiment on HS 578T breast it was 77.4%; in the experiment on NCI/ADR-RES ovarian, 47.7%; in the experiment with T-47D breast, 15.4%; in the experiment with BT-549 breast, 52.2%; in the experiment with MDA-MB-435 melanoma, 22.9%. The growth with SW-620 colon is 54.7%; in the experiment with MCF7 breast, 37.4%; with HCT-116 colon, 36.8%; in the experiment on HCC-2998 colon, 90.3%; in the experiment with KM12 colon, 59.7%.
As to `O=C1C=CC(=O)c2c1nc1n2CCCC1`, the growth was 116% in the experiment on RPMI-8226 leukemia; 92% with OVCAR-8 ovarian; 112% with OVCAR-5 ovarian; 101% with OVCAR-4 ovarian; 92.5% in the experiment on SK-OV-3 ovarian; 103% in the experiment on IGROV1 ovarian. In addition, the growth in the experiment on OVCAR-3 ovarian is 21%; in the experiment on HS 578T breast, 73.1%; in the experiment with NCI/ADR-RES ovarian, 89.6%; in the experiment on T-47D breast it was 86.7%; in the experiment on BT-549 breast, 95.2%; in the experiment with MDA-MB-435 melanoma, -68.5% (active). Moreover, the growth is 62.3% in the experiment with SW-620 colon, 91.9% in the experiment on HCT-116 colon, 57.6% with HCC-2998 colon and 75% with KM12 colon.
On to `COc1ccc(-c2cc(NC(=O)Nc3ccc(O)cc3)no2)cc1`, for which the growth was 82.1% in the experiment with RPMI-8226 leukemia; 90.1% in the experiment with OVCAR-8 ovarian; 82.9% with OVCAR-5 ovarian; 76.7% in the experiment on OVCAR-4 ovarian; 111% in the experiment on SK-OV-3 ovarian; 68.2% with IGROV1 ovarian. Besides, the growth is 87.4% in the experiment on OVCAR-3 ovarian; 89.3% with HS 578T breast; 67.8% in the experiment on NCI/ADR-RES ovarian; 70.5% in the experiment on T-47D breast; 64.5% in the experiment on BT-549 breast; 76.3% in the experiment on SW-620 colon. The growth with MCF7 breast is 70.2%; in the experiment with HCT-116 colon, 90%; in the experiment on KM12 colon, 20.8%.
Regarding `CCCCCCCCCCCCCCCCCCSC1=CC(=O)C(OC)=C(OC)C1=O`, the growth with RPMI-8226 leukemia was 40.8%; in the experiment with OVCAR-8 ovarian, 86.2%; in the experiment with OVCAR-5 ovarian, 94.3%; in the experiment with OVCAR-4 ovarian it was 109%; in the experiment with SK-OV-3 ovarian it was 95.7%; with IGROV1 ovarian, 106%. Further, the growth was 98.2% in the experiment with OVCAR-3 ovarian; 90.9% in the experiment on HS 578T breast; 91.7% in the experiment with NCI/ADR-RES ovarian; 87.9% in the experiment on T-47D breast; 111% in the experiment on BT-549 breast; 68.2% in the experiment on MDA-MB-435 melanoma. In addition, the growth in the experiment on SW-620 colon is 81.5%; in the experiment on MCF7 breast, 96.8%; in the experiment with HCT-116 colon, 97.9%; in the experiment on KM12 colon, 94.4%.
